Assay [1] in a line: qHTS assay to identify small molecule agonists of the RXR signaling pathway - cell viability counter screen (AID 1159529).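 Further: HEK 293T cells carrying an RXR-alpha UAS beta-lactamase reporter; series mostly up to about 77 µM; nearly all actives have a fitted effect of over 50% in size.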 An outline of the steps:
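Steps: seed RXR-alpha-UAS-bla HEK 293T cells in assay medium containing 2% charcoal-stripped FBS; incubate 5 hr; add compounds in DMSO; incubate 16 hr at 37 C; after the bla read, add CellTiter-Glo and read luminescence at 30 min.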
(qHTS replaces the single test concentration by a dilution series.)

Assay [2] is described as follows: qHTS assay to identify small molecule antagonists of the retinoid acid receptor (RAR) signaling pathway - cell viability counter screen (AID 1159551). Further: nearly all actives have a fitted effect of over 35% in size. An outline of the steps:
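Cells (C3RL4) are plated, incubated overnight, dosed with compound in DMSO, then given retinol at 1 uM final. After 6 h at 37 C, CellTiter-Glo is added and luminescence read following 30 min at room temperature.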

The nature of assay [3]: qHTS assay to identify small molecule antagonists of the retinoic acid receptor (RAR) signaling pathway (AID 1159552; further: nearly all actives have a fitted effect of over 50% in size). An outline of the steps: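 Retinol at 1 uM final stimulated RARE-luciferase expression in C3RL4 cells exposed to test compounds for 6 hr at 37 C. Reduced luminescence, read 30 min after detection reagent, indicated pathway antagonism.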
Assay [4] is described as follows: qHTS assay to identify small molecule agonists of the retinoic acid receptor (RAR) signaling pathway (AID 1159553). An outline of the steps:
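Seed C3RL4 reporter cells at 1,000 per well and incubate overnight at 37 C. Add compounds in DMSO, incubate 6 hr. Add luciferase reagent, wait 30 min at room temperature, read luminescence.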

Assay [5] can be described thus: qHTS assay to identify small molecule antagonists of the estrogen related receptor (ERR) signaling pathway from Tox21 library - cell viability counter screen (AID 1224834). Further: nearly all actives have a fitted effect of over 30% in size. Further: potency means the concentration at half of the fitted maximal effect. The procedure, abridged:
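ERR cells, 2,000/well; 6 h settle at 37 C/5% CO2; pin-tool compound transfer in DMSO; 17.5 h at 37 C; CellTiter-Fluor, 30 min; fluorescence intensity.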

Assay [6] in a line: qHTS assay to identify small molecule agonists of the constitutive androstane receptor (CAR) signaling pathway - cell viability counter screen (AID 1224836). Further: nearly all actives have a fitted effect of over 45% in size. Further: potency means the concentration at half of the fitted maximal effect. The procedure, abridged: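 Cells were seeded and incubated 4 hrs. Compounds were added across 15 concentrations together with PK11195 at 0.75 uM final. Plates were incubated 23 hrs at 37 C. CellTiter-Fluor was added and fluorescence measured.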

Assay [7] is described as follows: qHTS assay to identify small molecule antagonists of the constitutive androstane receptor (CAR) signaling pathway - cell viability counter screen (AID 1224837). Further: nearly all actives have a fitted effect of over 45% in size. Further: potency means the concentration at half of the fitted maximal effect. The procedure, abridged: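 Viability was measured with CellTiter-Fluor in a HepG2 line carrying stably transfected hCAR and a CYP2B6-2.2kb construct. Cells were exposed for 23 hr at 37 C to 15 compound concentrations with 50 nM CITCO as agonist.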

The target of assay [8] is Nuclear receptor subfamily 1 group I member 3 (Homo sapiens) (UniProt Q14994). The assay can be described thus: qHTS assay to identify small molecule antagonists of the constitutive androstane receptor (CAR) signaling pathway (AID 1224838).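 Further: HepG2 cells stably expressing hCAR with CYP2B6 luciferase reporter stimulated by CITCO; nearly all actives have a fitted effect of over 40% in size.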 The procedure, abridged:
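Antagonist mode used CITCO at a final 50 nM to activate CAR in human hepatoma HepG2 cells carrying stable hCAR and a 2.2 kb CYP2B6 promoter-luciferase construct. Compounds were tested at 15 concentrations over 24 h, with luminescence as the end point.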

Assay [9] in a line: qHTS assay to identify small molecule antagonists of the estrogen related receptor signaling pathway with the pleiotropic PPARgamma coactivator (PGC) from Tox21 10K library - cell viability counter screen (AID 1224840; active means well fitted cell-killing curve with a large enough effect in the repeat runs, not every such curve was filed as active; further: nearly all actives have a fitted effect of over 40% in size; further: potency means the concentration at half of the fitted maximal effect). The procedure, abridged:
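Multiplexed viability counter screen in the PGC/ERR cell line: cells treated with DMSO-dissolved compounds for 17.5 hours at 37 C, then viability measured as CellTiter-Fluor fluorescence.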

The target in assay [10] is Thyrotropin receptor (Homo sapiens) (UniProt P16473). The assay can be described thus: qHTS assay to identify small molecule agonists of the thyroid stimulating hormone receptor (TSHR) signaling pathway (AID 1224843; calls by dose curve; further: nearly all actives have a fitted effect of over 45% in size). An outline of the steps: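 Agonist-mode screen: TSHR HEK293 cells received test chemicals for half an hour at room temperature, then HTRF cAMP detection reagents for one hour prior to fluorescence measurement. Each chemical ran as a 15-concentration series, triplicated.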
Chain of Thyrotropin receptor (Homo sapiens) (P16473 whole entry, looked up): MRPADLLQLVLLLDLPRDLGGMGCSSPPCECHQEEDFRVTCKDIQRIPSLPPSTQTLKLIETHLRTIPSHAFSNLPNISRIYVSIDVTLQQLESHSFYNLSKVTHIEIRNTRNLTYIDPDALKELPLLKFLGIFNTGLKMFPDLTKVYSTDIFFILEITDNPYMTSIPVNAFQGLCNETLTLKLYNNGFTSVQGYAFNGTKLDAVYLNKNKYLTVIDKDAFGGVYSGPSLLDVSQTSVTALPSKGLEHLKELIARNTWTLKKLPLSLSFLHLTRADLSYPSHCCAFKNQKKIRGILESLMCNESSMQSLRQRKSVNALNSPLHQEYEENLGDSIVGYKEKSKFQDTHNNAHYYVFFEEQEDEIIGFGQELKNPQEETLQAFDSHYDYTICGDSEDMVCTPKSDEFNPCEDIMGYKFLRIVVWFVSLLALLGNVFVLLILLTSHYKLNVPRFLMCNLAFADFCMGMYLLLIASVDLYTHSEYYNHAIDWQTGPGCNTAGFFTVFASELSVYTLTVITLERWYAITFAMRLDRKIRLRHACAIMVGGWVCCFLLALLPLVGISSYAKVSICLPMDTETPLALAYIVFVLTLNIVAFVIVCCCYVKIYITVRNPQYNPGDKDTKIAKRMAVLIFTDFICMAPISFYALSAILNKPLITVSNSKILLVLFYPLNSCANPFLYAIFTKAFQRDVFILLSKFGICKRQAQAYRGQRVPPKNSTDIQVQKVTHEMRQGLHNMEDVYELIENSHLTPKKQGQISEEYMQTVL

Assay [11] has as its target Nuclear receptor subfamily 1 group I member 3 (Homo sapiens) (UniProt Q14994). Description: qHTS assay to identify small molecule agonists of the constitutive androstane receptor (CAR) signaling pathway (AID 1224839). Further: series mostly up to about 92 µM; nearly all actives have a fitted effect of over 15% in size. An outline of the steps:
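Cells were plated and incubated 4 hrs, then dosed with compounds at 15 concentrations. PK11195 was added to 0.75 uM final. After 24 hrs at 37 C, luciferase luminescence was measured.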

Assay [12] can be described thus: qHTS assay to identify small molecule antagonists of the estrogen related receptor (ERR) signaling pathway - cell viability counter screen (AID 1224818). Further: series mostly up to about 46 µM. An outline of the steps:
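ERR cells, 2,000/well; 6 h settle at 37 C/5% CO2; compound pin transfer (DMSO); 17.5 h at 37 C; CellTiter-Fluor, 30 min, fluorescence read.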

Assay [13] can be described thus: qHTS assay to identify small molecule antagonists of the estrogen related receptor signaling pathway with the pleiotropic PPARgamma coactivator (PGC) cell viability counter screen (AID 1224822;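 further: series mostly up to about 46 µM; viability read after 17.5 h compound exposure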). The procedure, abridged: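 Multiplexed viability counter screen run in PGC/ERR cells treated with compounds for 17.5 h at 37 C; live-cell protease signal measured by CellTiter-Fluor fluorescence.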

Assay [14] is described as follows: qHTS assay to identify small molecule antagonists of the estrogen related receptor (ERR) signaling pathway (AID 1224819;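 further: luminescence from an ERR-driven luciferase reporter measured with One-Glo reagent; series mostly up to about 46 µM; nearly all actives have a fitted effect of over 50% in size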). The procedure, abridged:
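qHTS in ERR cells, 2,000/well, 1536 format. Cpd (DMSO) added after 6 h settle, 18 h 37 C. One-Glo luminescence, 30 min RT.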

Assay [15] in a line: qHTS assay to identify small molecule agonists of the estrogen related receptor (ERR) signaling pathway (AID 1224820). The procedure, abridged: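 An ERR cell line provided by NTP was seeded at 2,000 cells per well and allowed to settle for 6 h before compounds in DMSO were added. After 18 h at 37 C, luciferase activity was measured by One-Glo luminescence.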
Assay [16] concerns estrogen-related receptor alpha (ERRalpha) with PGC-1alpha coactivator, human. The assay can be described thus: qHTS assay to identify small molecule antagonists of the estrogen related receptor signaling pathway with the pleiotropic PPARgamma coactivator (PGC) (AID 1224821; calls by dose curve;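 further: series mostly up to about 46 µM; lower luminescence signal means antagonism of PGC/ERR signalling; nearly all actives have a fitted effect of over 50% in size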). An outline of the steps:
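A PGC/ERR cell line supplied by NTP is seeded, allowed 6 h at 37 C, and treated with test compounds in DMSO for 18 h. Signal is then measured as luciferase luminescence using One-Glo.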

A short description of assay [17]: qHTS assay to identify small molecule agonists of the estrogen related receptor signaling pathway with the pleiotropic PPARgamma coactivator (PGC) (AID 1224823). An outline of the steps:
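Compounds dissolved in DMSO are added by pin tool to PGC/ERR cells that have settled for 6 h, and incubation continues 18 h at 37 C. Reporter output is measured as One-Glo luminescence.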

A short description of assay [18]: qHTS assay to identify small molecule antagonists of the estrogen related receptor signaling pathway with the pleiotropic PPARgamma coactivator (PGC) from Tox21 10K library (AID 1224841; call rule not given here). The procedure, abridged:
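Steps: plate 2,000 PGC/ERR cells per well; incubate 6 h at 37 C with 5% CO2; transfer compounds from DMSO stocks by pin tool; incubate 18 h at 37 C; add One-Glo; measure luminescence 30 min later.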

A short description of assay [19]: qHTS assay to identify small molecule agonists of the estrogen related receptor signaling pathway with the pleiotropic PPARgamma coactivator (PGC) from Tox21 10K library (AID 1224842). Further: nearly all actives have a fitted effect of over 15% in size. An outline of the steps:
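PGC/ERR reporter cell line, 2,000 cells per well, incubated 6 h at 37 C before 23 nL compound in DMSO was added. After 18 h at 37 C, One-Glo luminescence read following 30 min at room temperature.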

For assay [20], the target named is Luciferin 4-monooxygenase (Photinus pyralis) (UniProt P08659). The assay can be described thus: qHTS assay to identify small molecule inhibitors of firefly luciferase (AID 1224835). Further: series mostly up to about 120 µM; nearly all actives have a fitted effect of over 25% in size. An outline of the steps:
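Biochemical qHTS: compounds run as interplate titrations against purified firefly enzyme, with D-luciferin and ATP each at its KM concentration. Light output recorded by CCD imaging.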

Where “and” joins values, the source holds several entries; their conditions need not be identical. Equal entries are not always repeated. Records with an inconclusive call do not appear. Calls of active or inactive are those of the source. Unless noted, the call rests on the fitted dose curve; in most records, active means well fitted curve in the direction sought with a large enough effect in the repeat runs; inconclusive means weak or mixed curves; inactive means no such curve, though single readings can be large; an effect the other way counts as inactive or inconclusive.

Chain of Nuclear receptor subfamily 1 group I member 3 (Homo sapiens) (Q14994 whole entry, looked up): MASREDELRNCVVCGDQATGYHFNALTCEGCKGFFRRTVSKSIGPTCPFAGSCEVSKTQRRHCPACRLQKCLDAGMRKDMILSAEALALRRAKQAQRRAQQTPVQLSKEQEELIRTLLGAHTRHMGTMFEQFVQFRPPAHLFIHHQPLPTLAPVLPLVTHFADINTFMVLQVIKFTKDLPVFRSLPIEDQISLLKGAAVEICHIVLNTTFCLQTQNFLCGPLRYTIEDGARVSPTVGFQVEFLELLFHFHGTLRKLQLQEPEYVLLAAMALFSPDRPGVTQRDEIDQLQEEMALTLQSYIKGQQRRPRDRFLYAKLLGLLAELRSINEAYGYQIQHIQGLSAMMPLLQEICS
Chain of Luciferin 4-monooxygenase (Photinus pyralis) (P08659 whole entry, looked up): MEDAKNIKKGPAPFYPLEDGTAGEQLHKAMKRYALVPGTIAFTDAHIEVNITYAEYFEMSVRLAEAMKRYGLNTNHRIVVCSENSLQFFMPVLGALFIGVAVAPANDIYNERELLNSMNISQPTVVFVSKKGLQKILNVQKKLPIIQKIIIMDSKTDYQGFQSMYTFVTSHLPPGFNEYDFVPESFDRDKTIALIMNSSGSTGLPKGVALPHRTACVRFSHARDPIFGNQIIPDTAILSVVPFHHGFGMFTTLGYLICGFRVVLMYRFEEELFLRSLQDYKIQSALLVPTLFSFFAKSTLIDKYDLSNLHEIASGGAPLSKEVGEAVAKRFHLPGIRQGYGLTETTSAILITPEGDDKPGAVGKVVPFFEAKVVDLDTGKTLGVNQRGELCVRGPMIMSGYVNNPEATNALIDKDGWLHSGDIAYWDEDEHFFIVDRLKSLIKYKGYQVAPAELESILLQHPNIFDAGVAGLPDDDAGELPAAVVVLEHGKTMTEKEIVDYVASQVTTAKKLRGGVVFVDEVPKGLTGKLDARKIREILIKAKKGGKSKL

With `O=C(c1ccccc1)C(O)c1ccccc1` (stereo not drawn), the Potency entry in assay [1], in assay [3], in assay [5], in [6], in assay [7] and in assay [8] was “inactive” in each case. In addition, the Potency result in [9] is “inactive”. The molecule was classed as inactive in [2], in assay [4] and in [10].

In the case of `COc1c2occc2cc2ccc(=O)oc12`, the Potency entry in assay [1], in assay [3], in [5], in assay [6], in assay [7] and in [9] was “inactive” throughout. For the same molecule, the molecule was classed as inactive in [2], in assay [4] and in assay [10].

On to `CC(O)C(=O)O` (stereo not drawn), for which the Potency entry in assay [1], in [3], in assay [5], in [6], in assay [7] and in [8] was “inactive” in each case. In addition, the Potency result in assay [11] and in assay [9] was “inactive” each time. For the same molecule, the result in assay [2], in [4] and in assay [10] was inactive.

As to `Nc1ccn([C@H]2CC[C@@H](CO)O2)c(=O)n1`, the Potency entry in assay [1], in assay [5], in assay [6], in assay [7] and in assay [9] was “inactive” each time. The molecule was called inactive in assay [2], in assay [12], in assay [13] and in assay [10].

`Nc1ccc(C(=O)O)cc1`: the Potency entry in assay [1], in [3], in assay [5], in assay [6], in [7] and in assay [8] was “inactive” in each case. Moreover, the Potency entry in assay [11] and in [9] was “inactive” each time. The call in assay [2], in assay [4] and in assay [10] was inactive.

For the molecule `O=C(O)CS`, the Potency result in [1], in assay [5], in assay [6], in assay [7] and in assay [9] was “inactive” in each case. Besides, in [2], the result was inactive.

For `Cc1ccc(C)c(OCCCC(C)(C)C(=O)O)c1`, the Potency result in assay [1], in assay [3], in assay [5], in assay [6], in [7] and in assay [9] was “inactive” each time. Besides, the molecule was classed as inactive in [2], in assay [4] and in [10].

`COc1ccc2[nH]cc(CCNC(C)=O)c2c1`: the Potency entry in assay [1], in assay [15], in assay [17], in assay [5], in [6] and in [7] was “inactive” each time. Besides, the Potency result in [8], in [11], in assay [9], in assay [18] and in [19] was “inactive” in each case. The result in assay [2], in [12], in assay [14], in [16], in assay [13] and in assay [10] was inactive.

Turning to `CC(O)CO` (stereo not drawn), the Potency entry in [1], in assay [3], in [5], in assay [6], in [7] and in assay [9] was “inactive” throughout. The Potency entry in assay [18] and in [19] was “inactive” in each case. Also, the molecule was classed as inactive in [2], in assay [4] and in assay [10].

For `O=C(O)c1[nH]n(-c2ccc(S(=O)(=O)O)cc2)c(=O)c1N=Nc1ccc(S(=O)(=O)O)cc1`, the Potency entry in assay [1], in assay [20], in [8] and in assay [11] was “inactive” each time. The molecule was classed as inactive in assay [2] and in [10]. Also, the Potency in assay [5] was 26.6 µM (active) and 27.4 µM (active) and 28.6 µM (active); in [6], 30.7 µM (active) and 45.4 µM (active); in [7], 48.7 µM (active) and 28.6 µM (active); in assay [9] it was 27.4 µM (active) and 45.4 µM (active).
